From PubChem BioAssay (NCATS) come the findings set out here.

The structures appear in SMILES notation. Starred links: 1 amine or outer side, 2 acyl side, 3 side chain; linkers in the order of their positions; H or OH if unused. Positions of bridges follow the written chain, without caps; N, C: chain ends. Non-standard residues stand in square brackets, D forms with d. Residues, ends and D or L forms follow the SMILES beside them. Chains are numbered I, II in the order given. Actinocin(9to1) = Cc1c2oc3c(C)ccc(C(=O)[*:1])c3nc-2c(C(=O)[*:2])c(N)c1=O; NMeV = CN[CH](C(=O)O)C(C)C; Sar = CNCC(=O)O

This test in a line: High-throughput drug toxicity screening in the BPDCN cell line Cal-1 (AID 1224825). The settings on record: Cal-1 BPDCN cell viability, qHTS; at 45.8 µM (top of the series) unless noted. The source says: Blastic plasmacytoid dendritic cell neoplasm (BPDCN) is a rare, aggressive and largely incurable hematologic malignancy originating from plasmacytoid dendritic cells (pDCs). Although an initial response to chemotherapy is common, BPDCN prognosis is extremely poor and most patients relapse with drug-resistant disease leading to a median overall survival of ~1 year after diagnosis. To explore novel potential therapeutic strategies in BPDCN, we performed a high-throughput drug toxicity screening in BPDCN cell liens, using of a library of 1,912 small molecules, enriched for compounds that are either approved or in early stages of development for cancer therapy.
A total of 500 exponentially growing Cal-1 cells were seeded per well in 5 uL of media (RPMI + Glutamine, without phenol red plus10% FBS and 1X Pen/Strep) into 1536-well solid white high base tissue culture treated Greiner One Bio Plates (789173-F), using a multidrop combi dispenser and a small sterile cassette. Compounds and controls totaling 23nL per well (negative control DMSO and positive control 9.2 uM Bortezomib-final) were immediately added to the plates using a 1536 head pin tool from Kalypsys. The plates were then covered with stainless steel gasket lids from Kalypsys and incubated for 48 hours at 37C under 95% relative humidity with 5% CO2. After 48 hours, the plates were removed and allowed to reach room temperature before 3 uL of Cell Titer Glo reagent (Promega) were added using an Aurora Flying Reagent Dispenser Bioraptor. The plates were then spun at 1000 rpms to remove bubbles and incubated for 15 minutes at room temperature before reading on a ViewLux using a luminescent filter with a 10 second exposure. The relative luciferase units were used to calculated percent activity using DMSO as 100% and Bortezomib as 0%.
On the technique in general: qHTS replaces the single test concentration by a dilution series.
As for `C[C@H](NC(=O)[C@@H](O)c1cc(F)cc(F)c1)C(=O)N[C@@H]1C(=O)N(C)c2ccccc2-c2ccccc21`, the viability (% of control) was 103%.
Under `CC1(C)CC(O)CC(C)(C)N1[O]` stands 102%; under `C=CCNC1=C2C[C@@H](C)C[C@H](OC)[C@@H](O)[C@@H](C)C=C(C)[C@H](OC(N)=O)[C@@H](OC)C=CC=C(C)C(=O)NC(=CC1=O)C2=O`, 5.31%; under `O=C(O)CCCCC(CCSCc1ccccc1)SCc1ccccc1` (stereo not given), 23.9%.
To `O=C1CSC(=O)N1C(CCc1ccncc1)COc1ccc(-c2cccc([N+](=O)[O-])c2)cc1` (stereo not given) belongs 33%; to `CN(N=O)C(=O)N[C@H]1C(O)OC(CO)[C@@H](O)[C@H]1O` (stereo not given in full), 96.8%.
To `CNC(=O)Nc1ccc(-c2nc(N3CC4CCC(C3)O4)c3cnn(C4CCC5(CC4)OCCO5)c3n2)cc1` belongs 8.62%.
As for `CC(C)C[C@H](NC(=O)[C@@H](NC(=O)c1cccc(-c2ccccc2)n1)[C@@H](C)O)B(O)O`, the viability (% of control) came to 4.67%.
In the case of `CCCNS(=O)(=O)Nc1ncnc(OCCOc2ncc(Br)cn2)c1-c1ccc(Br)cc1`, the viability (% of control) was determined as 117%.
`CC(C)NC[C@@H](C(=O)N1CCN(c2ncnc3c2[C@H](C)C[C@H]3O)CC1)c1ccc(Cl)cc1`: the viability (% of control) was 1.88%.
Under `CC(C)OC(=O)[C@H](C)N[P@](=O)(OC[C@H]1O[C@@H](n2ccc(=O)[nH]c2=O)[C@](C)(F)[C@H]1O)Oc1ccccc1` stands 88.9%.
Consider `CC(=O)OC[C@@H]1O[C@@H](n2ccc(=O)[nH]c2=O)[C@H](OC(C)=O)[C@H]1OC(C)=O`, for which the viability (% of control) was found to be 104%.
To `Cn1cc(CNCC2CCN(c3ncc(C(=O)NO)cn3)CC2)c2ccccc21` belongs 4.24%.
Under `CCCCCN=C(N)NN=Cc1c[nH]c2ccc(OC)cc12` stands 11.8%.
To `CC(=O)SCC(Cc1ccccc1)C(=O)NCC(=O)OCc1ccccc1` (stereo not given) belongs 4.75%; to `Cn1cc(C2=C(c3c4n(c5ccccc35)CCC(CN)C4)C(=O)NC2=O)c2ccccc21` (stereo not given), 2.84%.
Turning to `O=S(=O)(O)CCSSCCS(=O)(=O)O`, the viability (% of control) worked out at 35.3%.
Regarding `CC(C=CC(=O)NO)=C[C@@H](C)C(=O)c1ccc(N(C)C)cc1`, the viability (% of control) turned out to be 2.32%.
Under `CCCCC(=O)O[C@]1(C(=O)CO)[C@@H](C)C[C@H]2[C@@H]3CCC4=CC(=O)C=C[C@]4(C)[C@@]3(F)[C@@H](O)C[C@@]21C` stands 51.8%.
Take `COc1ccc2c(c1OC)C(=O)OC2[C@H]1c2c(cc3c(c2OC)OCO3)CCN1C` (stereo not given in full): the viability (% of control) came to 8.98%.
To `Cc1c2oc3c(C)ccc(C(=O)NC4C(=O)NC(C(C)C)C(=O)N5CCCC5C(=O)N(C)CC(=O)N(C)C(C(C)C)C(=O)OC4C)c3nc-2c(C(=O)NC2C(=O)NC(C(C)C)C(=O)N3CCCC3C(=O)N(C)CC(=O)N(C)C(C(C)C)C(=O)OC2C)c(N)c1=O` (stereo not given) (I: TVP[Sar][NMeV] / II: TVP[Sar][NMeV]; ester I:1-I:C, II:1-II:C; linker I:N-II:N via Actinocin(9to1); configuration not given here) belongs 1.96%; to `Nc1nc(=O)n([C@H]2C[C@H](O)[C@@H](CO)O2)cc1F`, 35.3%; to `O=c1[nH]c(=O)n([C@H]2C[C@@H](O)[C@@H](CO)O2)cc1F`, 19.4%.
As to `CN1[C@H]2CC(OC(=O)[C@@H](CO)c3ccccc3)C[C@H]1[C@H]1O[C@H]12` (stereo not given in full), the viability (% of control) was 107% [at 23.2 µM].
`N#CC(=C(O)c1ccc(Cl)cc1Cl)c1nc2cc(Cl)ccc2c(=O)[nH]1`: the viability (% of control) stood at 95.9%.
To `CCS(=O)(=O)Nc1ccc2[nH]c(O)c(C(=Nc3ccc(CN4CCCCC4)cc3)c3ccccc3)c2c1` belongs 7.15%; to `COc1ccc(C=Cc2cc(OC)c(OC)c(OC)c2)cc1NC(=O)[C@H](N)CO`, 7.97%.
To `OCc1ccccc1O[C@@H]1O[C@H](CO)[C@H](O)[C@H](O)[C@H]1O` belongs 108%.
`OCCNC1CCCc2c1[nH]c1ccc(-c3ccccc3)cc21` (stereo not given): the viability (% of control) was determined as 0.798%.
To `CC(C)n1cnc2c(NCCc3ccc(O)cc3)nc(-c3csc4ccccc34)nc21` belongs 2.43%; to `CC(C(C)N1CC(=O)NC(=O)C1)N1CC(=O)NC(=O)C1` (stereo not given), 27.4%; to `CCOc1cc2c(c(F)c1OCC)C(=N)N(CC(=O)c1cc(N3CCOCC3)c(OC)c(C(C)(C)C)c1)C2`, 2.82%.
As to `OC[C@@H](O)[C@@H](O)[C@H](O)[C@@H](O)CO`, the viability (% of control) was 126%.
To `CS[C@H]1SC[C@@H]2C(=O)N(C)[C@H](C(C)C)C(=O)OC[C@H](NC(=O)c3cnc4ccccc4n3)C(=O)N[C@H](C)C(=O)N(C)[C@@H]1C(=O)N(C)[C@H](C(C)C)C(=O)OC[C@H](NC(=O)c1cnc3ccccc3n1)C(=O)N[C@H](C)C(=O)N2C` belongs 5.19%; to `CCOC(=O)[C@@H](N)Cc1ccc(-c2cc(O[C@H](c3ccc(Cl)cc3-n3ccc(C)n3)C(F)(F)F)nc(N)n2)cc1`, 16.2%; to `CN(C)c1ccc2cc(C(=O)N[C@@H](CCCN=C(N)CCl)C(=O)NCc3ccccc3)ccc2c1`, 2.66%.
Under `CC(=O)C1=C(O)C=C2Oc3c(C(C)=O)c(O)c(C)c(O)c3C2(C)C1=O` (stereo not given) stands 103%; under `CC(=O)N[C@@H]1[C@H](O[C@@H]2c3ccc(c(Cl)c3)Oc3cc4cc(c3O[C@H]3O[C@H](CO)[C@@H](O)[C@H](O)[C@H]3NC(=O)CCCCCCCC(C)C)Oc3ccc(cc3Cl)C[C@H]3NC(=O)[C@H](N)c5ccc(O)c(c5)Oc5cc(O)cc(c5)[C@H](NC3=O)C(=O)N[C@H]4C(=O)N[C@H]3C(=O)N[C@@H]2C(=O)N[C@@H](C(=O)O)c2cc(O)cc(O[C@H]4O[C@H](CO)[C@@H](O)[C@H](O)[C@H]4O)c2-c2cc3ccc2O)O[C@H](CO)[C@@H](O)[C@@H]1O`, 104%; under `CCOC(=O)C=C[C@H](C[C@@H]1CCNC1=O)NC(=O)[C@@H](CC(=O)[C@@H](NC(=O)c1cc(C)on1)C(C)C)Cc1ccc(F)cc1`, 107%.
Under `O=C(Nc1cc2cc[nH]c2cn1)c1ccccc1` stands 8.25%.
